# Sampled rows, rich in hits. Any-hit rate of the full collection: about 2.3%.
# Tau fluor counter = counter-screen for tau fibril formation inhibitors | tau K18 P301L Alexa594 fluorescence, heparin fibrillization | Potency, µM (series often up to 57.7 µM), for the others: top-dose activity change, negative = decrease | actives 0.93% (n = 280,000); also: potency is read from the fitted curve at half-maximal effect; nearly all actives have a fitted effect of over 55% in size
#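 Human tau K18 P301L (15 uM unlabeled, 0.24 uM Alexa 594-labeled) in 100 mM sodium acetate pH 7 with 20 uM heparin, 6 hr at 37 C. ThT 30 uM added, 1 hr ambient; Alexa 594 FP and total fluorescence read at 555/632 nm.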
# Coupling enz = inhibits coupling enzyme system, counter-screen for aldolase hits; activity change, negative = inhibition, % at 58.2 µM, hits read low; actives 0.67% (n = 290,000); coupling enzyme system counterscreen, AmpLite Red fluorescence; in the data active = activity change below about -30%
#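 Compounds tested against the coupling enzymes alone at 57.5 uM final; readout was AmpLite Red fluorescence (525/598 nm) after 20 min at RT.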
# Tau fibril ThT = blocks human tau fibril formation measured by thioflavin T; recombinant tau K18 P301L (four-repeat tau fragment), heparin-induced fibrillization, ThT fluorescence; actives 2.1% (n = 270,000); AID 1460; Potency, µM (top dose mostly 57.4 µM), for inactives: at the top dose activity, negative = inhibition, most hits filed as inhibitors; P10636; also: potency is read from the fitted curve at half-maximal effect; nearly all actives have a fitted effect of over 55% in size
# Target sequence (P10636 561-689 P618L limits assumed): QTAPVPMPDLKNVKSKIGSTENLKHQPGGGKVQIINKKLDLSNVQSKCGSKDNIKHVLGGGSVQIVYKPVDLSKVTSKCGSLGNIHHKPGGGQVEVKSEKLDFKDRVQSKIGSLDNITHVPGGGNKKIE
#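 Heparin-induced (20 uM) aggregation of recombinant human K18 P301L tau, 15 uM unlabeled with 0.24 uM labeled, pH 7 acetate buffer, 6 hr at 37 C with compound. Fibrils quantified by 30 uM ThT fluorescence after 1 hr ambient incubation.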
# USP1 inh = inhibitors of human USP1/UAF1 deubiquitinase | O94782 | recombinant USP1/UAF1, Ub-Rhodamine cleavage fluorescence | Potency, µM (top dose mostly 57.1 µM), for the others: top-dose activity change, negative = inhibition, most hits filed as inhibitors | actives 0.23% (n = 390,000); also: potency is read from the fitted curve at half-maximal effect; nearly all actives have a fitted effect of over 60% in size
#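 High-throughput fluorogenic screen: 1nM USP1/UAF1 complex, Ub-Rho substrate 150nM final, 50mM HEPES pH 7.8 with 0.5mM EDTA, 0.1 mg/ml BSA, 1mM TCEP and 0.01% Tween-20.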
# Tau fibril FP = inhibitors of human tau fibril formation | K18 P301L tau heparin fibrillization, Alexa594 FP, 6 h | Potency, µM (highest dose often 57.7 µM), for inactives: at the top dose activity, negative = inhibition, usual class: inhibitors | actives 0.39% (n = 280,000); also: potency is read from the fitted curve at half-maximal effect; nearly all actives have a fitted effect of over 55% in size
#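 Recombinant K18 P301L […], labeled with Alexa 594 at 0.24 uM over 15 uM unlabeled; heparin inducer 20 uM final; 37 C, 6 hr; FP endpoint.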
# Active calls of the source: *; u = inconclusive; x = no result given; ! = repeats disagree; [ ] = remark or other dose. Unless noted, calls follow the shape of the dose curve; as a rule, active = well fitted curve in the direction sought with a large enough effect; inconclusive = small, poorly fitted or top-dose-only effect, or another doubt; inactive = no such curve, though single readings can be large; an effect the other way counts as inactive or inconclusive. % is scaled to controls: 0 for no effect and ±100 for the full control effect.
SMILES,Tau fluor counter,Coupling enz,Tau fibril ThT,USP1 inh,Tau fibril FP
CC(=O)c1cccc(Nc2nc(-c3ccccc3)cs2)c1,7.9µM*[quencher],2,u,-4%,u
O=C(O)c1ccc(N=Nc2c(O)[nH]c3ccccc23)cc1,-10%,-2,16µM*,-24%,5%
CCOc1ccc(Br)cc1C1C(C(=O)OC)=C(C)NC2=C1C(=O)c1ccccc12 (centres undefined),7.9µM*[quencher],x,10µM*,-23%,1%
CCn1c(O)c(N=Nc2ccc(Cl)c(C(=O)O)c2)c2ccccc21,-9%,10,4.5µM*,-10%,7%
CCOc1ccc(CCNC(=O)C(CC(C)C)N2Cc3ccccc3C2=O)cc1OCC (centres undefined),-1%,x,1%,10%,9%
CCCC(=O)N1c2ccccc2C(=C2SC(C(=O)OC)=C(C(=O)OC)S2)C(=S)C1(C)C,u,5,2.2µM*,-16%,u
CC1N(C)c2cc(NC(=O)c3ccco3)ccc2C1(C)C (centres undefined),28µM*[fluorescent],-17,u,-16%,u
O=C(CNc1ccccc1)c1ccc([N+](=O)[O-])cc1,u,1,14µM*,-8%,u
O=C(NCCO)C1CCN(C(=O)c2ccc(-c3ccccc3)cc2)CC1,-6%,2,-8%,-2%,-6%
Cc1noc(NS(=O)(=O)c2ccc(NC(=O)Nc3ccc(Cl)c(Cl)c3)cc2)c1C,11µM*[quencher],8,u,u,u
COc1ccc(N2CCN(C(=O)c3cc(NS(=O)(=O)c4ccc(F)cc4)ccn3)CC2)cc1,-6%,x,-4%,-20%,-2%
CC(C)CN(CCCNC(=O)Cn1ncc2c3ccccc3n(C)c2c1=O)CC(C)C,6%,x,15%,-28%,2%
CCOC(=O)c1nnc2c(-c3ccc(OC)cc3)c(C)nn2c1N,-12%,x,u,-4%,-6%
O=C(C[n+]1ccc(C(=O)N/N=C/c2ccc(Cl)cc2Cl)cc1)c1ccccc1,u,-3,16µM*,-21%,10%
COc1cccc(CNC(=O)C(CC(C)C)NS(=O)(=O)c2ccc3c(c2)oc(=O)n3C)c1 (centres undefined),-22%,x,-14%,-8%,-3%
O=c1cc2oc3cc(O)c(O)cc3c(-c3ccccc3O)c-2cc1O,u,-24,2.5µM*,u,13µM*
N#C/C(=C\c1cc(Cl)cc(Cl)c1)c1cccnc1,-12%,x,-11%,x,u
CCS(=O)(=O)N1CCC(C(=O)N2CCc3ccccc3C2)CC1,16µM*[quencher],0,u,u,u
CCc1ccccc1NC(c1nnc(-c2cccc(F)c2)o1)c1ccc(F)cc1Cl (centres undefined),-15%,x,-3%,-23%,-5%
C/C(=N\Nc1ccc(C(=O)O)cc1)c1ccc2c(c1)Nc1ccccc1S2,13µM*[quencher],2,3.5µM*,-17%,-10%
Cc1cc(Nc2ccccc2)n(-c2nc3ccccc3[nH]2)n1,25µM*[quencher],-9,u,-17%,-14%
COC(=O)c1ccccc1NC(=O)CCn1c(=O)oc2ccccc21,x,x,x,-2%,x
COC(=O)/C(=C\c1ccc(O)cc1)c1nc2ccccc2[nH]1,-11%,-1,u,-10%,7%
CN(C)c1cccc2c1c(NC(=O)c1ccc(Cl)cc1)nn2C,-19%,-37*,-10%,u,-6%
Cc1cc(OCc2nc3ccccc3s2)ccc1N,u,1,14µM*,-7%,-17%
SMILES,Tau fluor counter,Coupling enz,Tau fibril ThT,USP1 inh,Tau fibril FP
Cn1cccc1/C=C1\SC(=Nc2cccc(O)c2)NC1=O,u,0,7.1µM*,-22%,11%
CCCC(=O)NC1=C(Cl)C(=O)c2ccccc2C1=O,x,x,x,18µM*,x
COc1ccccc1C(=O)Nc1nc(-c2cccs2)c(NC(C)=O)s1,-26%,1,-18%,-14%,u
Cc1cc(C)c(C)c(OCC(=O)Nc2ccc(S(=O)(=O)Nc3nc(C)cc(C)n3)cc2)c1,-23%,x,u,-20%,3%
O=C1NC(=S)SC1=Cc1ccc(F)cc1,x,x,x,-2%,x
Cc1[nH]c2ccccc2c1N=Nc1cc(C(=O)O)cc(C(=O)O)c1,-8%,4,u,-22%,0%
COCCn1c(=O)c(-c2cccc(C#N)c2)nc2cnc(Oc3ccc(OC)cc3)nc21,x,-3,x,x,x
COc1cccc(N2CC(NC(=O)c3ccc(S(=O)(=O)N4CCCCC4)cc3)CC2=O)c1 (centres undefined),-15%,x,-2%,-21%,0%
Cc1cc(N2CCN(c3ccc(F)cc3)CC2)n2cnnc2n1,-5%,x,u,-14%,1%
O=C(Nc1ccc(F)cc1)Nc1nnc(Cc2ccccc2)s1,x,1,x,-14%,x
Cc1ccccc1Cn1c(=O)n(Cc2ccco2)c(=O)c2sc3ccccc3c21,-14%,x,-7%,-23%,-5%
COc1ccc(N=Nc2nc3ccc(Br)cc3n2C)cc1,-22%,2,1.6µM*,-19%,3%
O=C(Nc1nc(=O)n(C(=O)C2CC2)s1)c1ccccc1,-19%,-12,11µM*,-7%,u
COc1cccc(-c2cc(NCc3ccccc3)ncn2)c1,x,0,x,x,x
COc1cc2c(C(=O)c3ccccc3)c3c4c(cc(OC)c(OC)c4c2cc1OC)CCN3C,u,-14,u,x,9%
Cc1ccc2c(c1)/C(=C/c1ccc(F)cc1)C(=O)N2,x,-3,x,-14%,x
COc1cc(CN2CCN(CCCc3ccccc3)C(CCO)C2)cc(OC)c1O (centres undefined),x,-41*,x,-22%,x
O=C(Nc1ccc(-c2csc(Nc3cccc(C(F)(F)F)c3)n2)cc1)c1ccccc1,10µM*[quencher],0,u,-27%,0%
O=C(O)CCNS(=O)(=O)c1ccc2ccccc2c1,-7%,9,-10%,-9%,-3%
CCn1cc2nc(SCC(=O)Nc3cccc(Cl)c3C)n(Cc3ccc(Cl)cc3)c(=O)c2n1,0%,x,10%,-34%,4%
Cc1cc2ncc(-c3ccccc3)nc2cc1C,-12%,0,-23%,-17%,-7%
Cc1cc(Br)ccc1-n1[nH]c(C)c(C=Nc2cccc3nsnc23)c1=O,u,-30,14µM*,u,u
Cc1ccc(C(C)C)c(OCCn2cc(C(=O)c3ccco3)c3ccccc32)c1,-29%,x,-5%,-27%,u
Oc1ccc2ccccc2c1N=Nc1ccccc1F,u,-23,16µM*,-14%,0%
CC1=Nc2cc(C(=O)NCc3ccccc3Cl)ccc2Sc2c(C)ccc(C)c21,-11%,x,2%,-30%,u
